Source: PubChem
This is a sample that favours compounds with a hit; in the whole collection about 3.3% have one here.
SARS PLP yeast: SARS-CoV PLP inhibition in yeast; S. cerevisiae expressing SARS-CoV PLpro, growth rescue; Potency, µM (top dose mostly 32.9 µM), hits mostly activators; 0.19% of 330,000 active; AID 485353; calls by dose curve; note: nearly all actives have a fitted effect of over 55% in size
NS1 function inh: inhibitors of influenza NS1 protein function; Potency, µM (series often up to 46.1 µM); 0.4% of 270,000 active; calls by dose curve; note: actives are rising curves; nearly all actives have a fitted effect of over 50% in size
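S. cerevisiae expressing influenza A NS1, grown in glucose, washed, then diluted 1:100 into pH 6.0 -URA galactose medium with 23 nl compound. Growth recovery read as OD600; NS1-free strain serves as control.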
Sm TGR block: blocks Schistosoma mansoni thioredoxin glutathione reductase; Potency, µM (doses to about 114 µM), hits mostly inhibitors; 3% of 360,000 active; purified TGR, DTNB reduction, TNB absorbance 405 nm; Q962Y6; note: nearly all actives have a fitted effect of over 60% in size
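TGR 20 nM + NADPH 100 uM (dispensed conc.), cpd preinc 15 min RT; start with NADPH (500 uM addition) then DTNB (15 mM addition). Kinetic TNB absorbance, 405 nm filter. Four-parameter Hill fit across titration.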
LmPK inhibitor: LmPK (Leishmania mexicana) enzyme inhibition; 0.37% of 290,000 active; AID 1721; Potency, µM (doses to about 57.5 µM), usual class: inhibitors; purified LmPK, Kinase-Glo ATP luminescence, 1 h; Q27686
Target sequence (Q27686 whole entry, looked up): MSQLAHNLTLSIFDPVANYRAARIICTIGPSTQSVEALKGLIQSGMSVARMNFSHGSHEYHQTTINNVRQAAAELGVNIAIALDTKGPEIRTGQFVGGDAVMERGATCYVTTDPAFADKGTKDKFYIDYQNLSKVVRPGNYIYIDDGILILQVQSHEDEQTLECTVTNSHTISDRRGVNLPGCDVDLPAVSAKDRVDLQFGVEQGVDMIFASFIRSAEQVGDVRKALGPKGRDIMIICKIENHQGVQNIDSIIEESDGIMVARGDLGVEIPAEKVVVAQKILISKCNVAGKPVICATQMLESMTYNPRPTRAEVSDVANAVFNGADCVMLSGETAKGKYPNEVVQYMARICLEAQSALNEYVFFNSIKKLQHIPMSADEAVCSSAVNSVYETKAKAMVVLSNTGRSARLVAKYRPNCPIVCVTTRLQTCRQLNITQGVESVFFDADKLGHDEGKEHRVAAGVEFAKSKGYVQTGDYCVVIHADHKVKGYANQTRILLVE
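0.1 nM LmPK, 0.5 mM PEP, 0.1 mM ADP; 50 mM imidazole pH 7.2, 7 mM MgCl2, 50 mM KCl; 1 h RT. Kinase-Glo luminescence readout, normalized to no-enzyme (full inhibition) and uninhibited wells.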
Tb PYK inh: blocks Trypanosoma brucei pyruvate kinase. TbPYK enzyme, Kinase-Glo Plus ATP luminescence, 45 min. 0.12% of 410,000 active. Potency, µM (top dose mostly 76.8 µM), actives largely listed as inhibitors. Q57TT1; note: nearly all actives have a fitted effect of over 50% in size
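ADP (130 uM final) triggers the TbPYK reaction after compound addition; incubation is 45 min at room temperature. Kinase-Glo Plus is then added and luminescence imaged. Normalized data are fitted to concentration-effect curves.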
RE007 growth inh: less growth of the S. pombe RE007 Vpr strain | S. pombe RE007 Vpr strain, BacTiter-Glo ATP luminescence, 24 h | Potency, µM (highest dose often 92.2 µM), most hits filed as inhibitors | 0.21% of 360,000 active; active = well fitted falling curve with a large enough effect; inconclusive = small, poorly fitted or top-dose-only effect; inactive = no such curve, though single readings can be large or run the other way; note: nearly all actives have a fitted effect of over 50% in size
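Fission yeast RE007 carrying one integrated HIV-1 vpr copy, seeded at OD 0.01 in PMG+AL medium with 23 nL pinned compound. Grown 24 h at 30 degrees; viability read by BacTiter-Glo luminescence after 5 min.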
Numbers stand for hits; n = inactive; u = inconclusive; x = no result shown; [ ] = dose if it differs, or a comment. Unless noted, calls come from the whole dose curve; as a rule, active = well fitted curve in the direction sought with a large enough effect; inconclusive = small, poorly fitted or top-dose-only effect, or another doubt; inactive = no such curve, though single readings can be large; an effect the other way counts as inactive or inconclusive.

SMILES	SARS PLP yeast	NS1 function inh	Sm TGR block	LmPK inhibitor	Tb PYK inh	RE007 growth inh
CCC(=O)N1CCc2cc(Br)cc(S(=O)(=O)CCC(=O)N3CCN(c4ccccc4OC)CC3)c21	x	x	n	x	n	x
O=S(=O)(NCC(c1ccco1)S(=O)(=O)c1cccs1)c1ccccc1 (stereo not drawn)	x	x	0.199µM	x	n	x
CC(=O)Nc1ccc(N2C(=O)CC(N3CCSCC3)C2=O)cc1 (stereo not drawn)	n	n	x	n	n	n
CC(=O)Nc1ccc(NC(=O)c2ccc(-c3ccc([N+](=O)[O-])cc3)o2)cc1	n	n	n	n	n	n
Cc1ccc(CNC(=O)C2CC(c3cccc([N+](=O)[O-])c3)=NO2)o1 (stereo not drawn)	n	n	31.6µM	n	n	n
Cc1ccc2nc(-c3ccc4c(c3)OCCO4)cn2c1	n	n	n	14µM	n	u
COc1cc(Nc2ccc(S(N)(=O)=O)cc2)c([N+](=O)[O-])nc1[N+](=O)[O-]	n	n	20µM	n	n	n
CCN1CCN(C(c2ccccc2)c2c(O)cc(C)n(CCOC)c2=O)CC1 (stereo not drawn)	x	x	4µM	x	n	x
COc1ccc(-c2n[nH]c3c2C(c2ccc(Cl)cc2Cl)NC3=O)cc1 (stereo not drawn)	x	x	n	x	n	x
Clc1ccccc1Nc1nnc(-c2ccncc2)s1	n	n	n	4.5µM	u	32µM
Cc1csc(NC(=O)/C=C/c2ccc(C)o2)n1	n	n	20µM	n	n	n
CCn1c(SC)nc2c([nH]c3ccccc32)c1=O	x	x	n	x	n	x
Cc1cc(N2CCCC2)nc2ccc(NC(=S)NCCCOC(C)C)cc12	n	x	20µM	n	n	n
Nc1nc(-c2ccco2)c(-c2ccco2)s1	n	n	20µM	n	n	n
CCOC(=O)c1ccc(NC(=O)Cc2ccc(-n3c(CC)nc4cccnc43)cc2)cc1	x	x	n	x	n[15.4 µM]	x
CCOC(=O)Cc1csc(NC(=O)/C=C/c2ccc(Cl)cc2)n1	n	n	n	n	n	n
O=C(NC1CC1)c1ccc(CSCc2cccc(F)c2)o1	n	n	35µM	n	n	n
CC(=O)NC(=S)c1c(N)n(Cc2ccccc2)c(=O)n(C)c1=O	n	n	n	n	x	x
O=[N+]([O-])c1ccc(Sc2nnnn2-c2ccccc2)c(Cl)c1	n	n	u	n	n	n
Cc1ccc[n+](/C(C(=S)NCc2ccco2)=C(/[O-])c2ccccc2Cl)c1	n	n	32µM	n	n	n
C[n+]1ccccc1/C=C/c1c(F)cccc1F	n	n	13µM	n	n	n
Cc1ccc(Cl)cc1-n1nnc(-c2nc(-c3ccc4c(c3)OCO4)no2)c1C	x	x	n	x	n	x
O=C(NCC1CCCO1)c1sc(=S)n2c1[nH]c(=O)c1ccc(C(=O)N3CCCCC3)cc12 (stereo not drawn)	n	n	n	20µM	u	n
O=C(CSCc1ccc(Br)cc1)NC1CC1	n	n	x	n	n	n
CCN1CCN(C(c2ccc(Cl)cc2)c2c(O)cc(C)n(CCOC)c2=O)CC1 (stereo not drawn)	x	x	4.5µM	x	n	x
SMILES	SARS PLP yeast	NS1 function inh	Sm TGR block	LmPK inhibitor	Tb PYK inh	RE007 growth inh
COCCn1c(C)cc(O)c(C(c2ccccc2)N2CCCCC2)c1=O (stereo not drawn)	x	x	n	x	n	x
Cc1ccc(C2=Nc3ccccc3N(CC(=O)Nc3ccccc3C)C(=O)C2)cc1C	x	x	n	x	n	x
CCOC(=O)C(N)CSC1CC(=O)N(CCc2ccccc2)C1=O (stereo not drawn)	n	n	8.91µM	n	n	n
O=C(c1cc(COc2ccc(F)cc2F)on1)N1CCN(C(=O)c2ccco2)CC1	n	n	25.1µM	n	n	n
Cc1ccc(C)c(Nc2nc(-c3ccccc3)c3cc(Br)ccc3n2)c1	x	x	n	x	n	x
CC(=C/c1ccco1)/C=N/N1CCN(c2ccccc2)CC1	n	n	n	15.8µM	x	n[3.69 µM]
O=C1OC(c2ccc(Cl)cc2)=N/C1=C\C=C\c1ccco1	n	x	28µM	n	n	n
